Screens: PubChem, National Center for Advancing Translational Sciences (NCATS)
The entries come from a sample that favours hits as a whole.
Pf Dd2 inh = qHTS Primary assay for Inhibitors of Plasmodium falciparum Dd2 growth in vitro | P. falciparum Dd2 growth, SYBR Green, 72 h | Potency, µM (titrated, usually from 28.9 µM), hits mostly inhibitors | hit rate 4.3% among 120,000 | AID 1347417, 2020; active = well fitted inhibition curve with a large enough effect; also: nearly all actives have a fitted effect of over 65% in size
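Readout: SYBR Green fluorescence, 485 nm excitation, 535 nm emission, after ~16 h lysis at 37C. Before that, Dd2-infected red cells (2.5% hematocrit) grew 72 h with compound, 29 uM top final concentration.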
Numbers stand for hits; n = inactive; [ ] = remark or other dose.

SMILES	Pf Dd2 inh
Cc1ccc(OCCC2CCN(C(=O)c3ccccc3F)C2)cc1 (stereo unspecified)	n
c1ccc(CN2CCNc3cnc(-c4ccc(N5CCOCC5)cc4)cc3C2)cc1	n
Cc1ccc(C(=O)CSc2nc3cc(C(=O)NC4CCCC4)ccc3c(=O)n2CC2CCCO2)c(C)c1 (stereo unspecified)	n
Cc1cc(F)ccc1NC(=O)CCSc1nc(-c2ccco2)cc(C(F)(F)F)n1	8.9µM
CN1CCN(C(=O)Cc2c[nH]c3ncc(-c4cccc(OC(F)(F)F)c4)cc23)CC1	n
O=C(N1CCN(c2ccccn2)CC1)C1(c2ccc(Cl)cc2)CCOCC1	n
COc1ccc(NC(=O)CCCSc2nc(-c3ccco3)cc(C(F)(F)F)n2)c(OC)c1	n
C[S+](=O)([O-])c1ccc(-c2cc(-c3cccnc3)c3cncn3c2)cc1	n
CC(=O)N1CC2(CCN(Cc3ccccn3)CC2)Cc2ccccc21	n
CC(C)(C)c1ccc(-c2cc(C[C@H]3CNCC[C@H]3CC(=O)O)no2)cc1	n
Cc1ccc(Nc2ccnc(N3CC4CCC(C3)N4CC(F)(F)F)n2)cc1	10µM
Fc1ccc(-c2ccc3ncc(Nc4ccc(Cl)cn4)n3n2)cc1	n
O=C(CCCCCn1c(=O)[nH]c2ccccc2c1=O)NCCc1ccccc1	n
COCCCN1CC2(CCC1=O)CCN(Cc1nonc1C)CC2	n
Cc1ccccc1NS(=O)(=O)c1ccc2[nH]cc(C(=O)NCCc3ccccc3)c(=O)c2c1	11µM
COc1ccccc1CN1CC(c2noc(CC3CCCC3)n2)CC1=O (stereo unspecified)	n
C[S+](=O)([O-])c1ccc(-c2nc(C(=O)NCc3cccnc3)n3ccccc23)cc1	n
CCCCCCNc1ncnc2c1sc1nc(N3CCOCC3)c3c(c12)CCCC3	8.9µM
Cc1ccc(-c2nnc(Nc3ccc(Br)cc3)c3ccccc23)cc1S(=O)(=O)N1CCN(C)CC1	5.62µM
CCc1nc2c(=O)n(CC(=O)NC(C)c3ccc(F)cc3)nc(C)c2s1 (stereo unspecified)	n
O=C1N2CCCC2CN1C1CCN(Cc2cccc(F)c2)CC1 (stereo unspecified)	n
O=C(C1=NO[C@@H]2CN(Cc3ccc(F)cc3)C[C@H]12)N1CCN(c2ccccn2)CC1	n
CC(=O)N[C@H]1CC[C@]2(C)CC[C@@H](C(C)C(=O)NC(C)C)[C@H](O)[C@H]2[C@@H]1C (stereo partly specified)	n
COCCNC(=O)[C@@H]1CCC[C@@H](NCC2CC2)CN(C)C(=O)C1	n
Cc1cccc(OCCCSc2nc(-c3ccc(C(C)(C)C)cc3)nc3cc(=O)[nH]n23)c1C	10µM
SMILES	Pf Dd2 inh
Cc1ccsc1C(=O)N1CCCC(c2noc(COc3ccccc3F)n2)C1 (stereo unspecified)	n
CS(=O)(=O)N1C[C@H]2CCN(Cc3ccccc3F)C[C@H]21	n
OCC1(CCOc2ccccc2)CCCN(c2ncnc3sccc23)C1 (stereo unspecified)	n
O=C([C@@H]1C[C@H](Oc2cccnc2)CN1C(=O)c1cnccn1)N1CCCC1	n
Cc1cc(CNC(=O)C2(C(N)=O)CC2)c2[nH]c(-c3ccccc3)c(C)c2c1	n
O=C(Nc1ccc(C(F)(F)F)cc1)N1CCCC(Cn2c(C3CC3)nc3cccnc32)C1 (stereo unspecified)	n
COc1cc(OC)c(C2C(C(=O)Nc3ccccc3)=C(C)Nc3ncnn32)cc1OC (stereo unspecified)	n
Cc1ccc(-n2ncc(C(=O)NCCCN3CCc4ccccc4C3)c2C2CCN(C(=O)OC(C)(C)C)CC2)c(C)c1	7.1µM
Cc1ccc(NC(=O)c2cc3c(N4CCCC4)nc(C)cn3n2)cc1	n
CCOc1ccccc1CN1CCC2(CCN(C(=O)c3cccc(OC)c3)CC2)Oc2ccccc21	n
Cc1ccc(CSc2oc(-c3cccs3)nc2S(=O)(=O)c2ccccc2)cc1	n
CCOc1cc(C(=O)NC2CCN(c3cc(-c4cccs4)[nH]n3)C2)cc(OCC)c1OCC (stereo unspecified)	n
COc1ccc(Nc2nnc(-c3ccc(C)c(S(=O)(=O)N4CCN(C)CC4)c3)c3ccccc23)cc1	8.9µM
O=C1CC2CCCC(C1)N2C(=O)N1CCCC1	n
N#Cc1cccc(C(=O)NCC(=O)N2CCCCCNC(=O)CC2c2ccccc2)c1 (stereo unspecified)	n
O=C(N[C@H]1[C@H](O)[C@H](O)C[C@@H]1c1cncnc1)c1ccc(C(F)(F)F)cc1	n
COc1cccc(C2Cn3nnc(-c4nc(-c5ccc(C)cc5)no4)c3CO2)c1 (stereo unspecified)	n
CCCN1CCN(C(=O)Cn2c(C)ccc(NC(=O)Nc3ccccc3)c2=O)CC1	n
COc1cc(CN2CCCC(c3[nH]ccc3C(N)=O)C2)ccc1F (stereo unspecified)	n
